Screens deposited in PubChem by National Center for Advancing Translational Sciences (NCATS).
HPGD block – blocks human HPGD enzyme activity. Potency, µM, without a hit: at the highest dose activity change, negative = inhibition, hits mostly inhibitors. purified HPGD, NADH fluorescence kinetic, PGE2 substrate. AID 894. hit rate 4.3% among 150,000. P15428; note: potency is the fitted concentration of half-maximal effect
Target sequence (P15428 whole entry, looked up): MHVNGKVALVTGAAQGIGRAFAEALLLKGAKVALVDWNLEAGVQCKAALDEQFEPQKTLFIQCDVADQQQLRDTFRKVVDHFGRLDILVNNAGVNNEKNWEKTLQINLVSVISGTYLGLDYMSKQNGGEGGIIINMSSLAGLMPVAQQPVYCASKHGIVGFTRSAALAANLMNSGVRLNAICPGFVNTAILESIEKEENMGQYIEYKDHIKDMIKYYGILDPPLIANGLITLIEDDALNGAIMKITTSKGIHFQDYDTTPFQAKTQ
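20 nM HPGD preincubated 15 min at room temperature with compound in 50 mM Tris-HCl pH 8, 0.01% Tween 20. Started with 1 mM NAD+ and 30 uM prostaglandin E2; NADH fluorescence (360/450 nm) read 5 times over 30-s intervals, last minus first.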
PNC inhibitor – blocks assembly of the perinucleolar compartment; PC3M PTB-GFP, PNC prevalence imaging, 16 h; active compounds read low; activity change (PNC), negative = inhibition, % at 10 µM; hit rate 3.1% among 140,000; AID 2417;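 active = readout at or below -70, meaning at least 70% loss of cells showing the perinucleolar compartment, a nuclear body marking cancer cells; inconclusive = readout between -30 and a set limit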;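 note: plate controls were DMSO wells for no effect and camptothecin positive control wells for full effect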
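Read-out is percentage of cells bearing a perinucleolar compartment, from automated 20x imaging of fixed, Hoechst-stained PC3M PTB-GFP cells. Cells were seeded 4 h, then exposed 16 h to compound (23 nl of library stock) in duplicate plates.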
ALDH1A1 block – ALDH1A1 (human) enzyme inhibition; P00352; Purified ALDH1A1, NADH fluorescence, propionaldehyde substrate; Potency, µM (top dose mostly 75.3 µM), for inactives: at the highest dose activity, negative = inhibition, most hits filed as inhibitors; hit rate 7.3% among 220,000;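 note: potency is the fitted concentration of half-maximal effect; plate controls were no enzyme wells and a reference inhibitor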
* = called active by the depositor; ? = inconclusive; nt = not tested or not shown; [ ] = dose if it differs, or a comment. The list is not random: actives were taken first. Their share in the collection is about 11%. Unless noted, calls come from the whole dose curve; as a rule, active = well fitted inhibition curve with a large enough effect (not every such curve was filed as active); inconclusive = small, poorly fitted or top-dose-only effect, or another doubt; inactive = no such curve, though single readings can be large or run the other way. Unless noted, % is set by controls: 0 for no effect and ±100 for the full control effect.

SMILES	HPGD block	PNC inhibitor	ALDH1A1 block
CC(=O)Nc1ccc2c(c1)OCCO2	-8%	?	-13%
Cc1nsc(Nc2ccccc2)c1C#N	nt	nt	-3%
Clc1cccc(CN2CCN(Cc3nc(CCc4ccccc4)no3)CC2)c1	nt	nt	-2%
COC(=O)c1ccc(C(NC(=O)OCc2ccccc2)/C(F)=C/[C@@H](C)C(=O)NC2CCCCC2)cc1 (some centres not stated)	-7%	nt	-6%
Cc1ccccc1C(=O)Nc1nnc(-c2cccnc2)o1	nt	nt	-4%
O=C(Nc1nc(-c2ccco2)c(-c2ccco2)s1)C1CC(=O)N(c2ccc3c(c2)OCCO3)C1 (configuration not stated)	?	0	1.1µM*
COc1ccc(Br)c(C(=O)Nc2ccc(F)cc2)c1	nt	nt	3%
CC1=NOC(=O)/C1=C\c1ccc(-c2ccc(Cl)cc2Cl)o1	1.8µM*	67	10µM*
O=c1c(-c2cccc3ccccc23)[n+]([O-])c2ccccc2n1O	-11%	-24	-2%
CCn1c(CNC(=O)Cc2ccc(OC)cc2)nnc1SCC(=O)c1ccccc1	nt	nt	2.8µM*
O=C(NCc1ccccc1)C1=C[C@@H](C2CC2)C[C@@H](OCCCCO)O1	nt	nt	-16%
O=C(NCCN1C(=O)S/C(=C\c2ccc(OC(F)F)cc2)C1=O)c1cnccn1	-4%	-25	5%
CCn1c(SCC(=O)Nc2ccc(C(=O)OC)cc2)nc2cccnc21	3.5µM*	-23	1%
Cn1c(-c2cccc3ccccc23)n[nH]c1=S	-24%	12	-6%
O=C(CSCc1c(Cl)cccc1Cl)NCc1ccco1	8.9µM*	-15	?
C[C@]1(c2ccccc2)OC(C(=O)O)=CC1=O	-10%	nt	-8%
CSc1ccccc1NS(=O)(=O)c1ccccc1	-8%	-29	8.9µM*
O=C(O)CCCSc1ccccc1	-11%	nt	22%[13.5 µM]
O=C(O)c1cc(S(=O)(=O)Nc2cccc(F)c2)ccc1Cl	-10%	nt	7%
CCn1cc(C(=O)NCc2ccccn2)c(=O)c2cc(S(=O)(=O)N3CCCCC3)ccc21	?	-19	11µM*
Cc1ccc(CSCC(=O)NN=C2CCN(C)CC2)cc1	-1%	2	?
Cc1ccccc1NC(=O)CSc1nnc(-c2ccco2)c(-c2ccco2)n1	8.9µM*	39	1.3µM*
Cc1ccc(NC(=O)C2C3/C=C\CCCCC32)cc1 (configuration not stated)	-2%	-81*	2%
O=C(Nc1cccc(C(F)(F)F)c1)c1ccc2nc(N3C(=O)CCC3=O)sc2c1	?	112	?
Cc1ccc(S(=O)(=O)CCC(=O)OCC(=O)c2ccc(C)c(C)c2)cc1	-2%	-3	?
SMILES	HPGD block	PNC inhibitor	ALDH1A1 block
CC1(C)CC(=O)C(C(=O)c2ccccc2)C(=O)C1	nt	nt	6%
Cn1c(SCC(=O)NCC2CCCO2)nnc1-c1c[nH]c2ccccc12 (configuration not stated)	-7%	-17	8%
COC(C(=O)Nc1ccc(Br)cc1F)c1ccccc1 (configuration not stated)	nt	nt	10µM*
C[C@H](C(=O)O)c1cccc(Oc2ccccc2)c1	-9%	nt	4%[20.9 µM]
CCOC(=O)c1cc(-c2ccc(OC(F)F)cc2)nc2nc(SC)[nH]c(=O)c12	nt	10	?
Cc1ccc(NC(=O)Nc2ccc(F)cc2)cc1Cl	nt	nt	10%
N#Cc1c(NC(=O)c2ccc(Cn3cc(Br)cn3)o2)sc2c1CCCCC2	-24%	-8	?
O=C(c1cccc(Br)c1)c1conc1C(=O)c1ccco1	-5%	-114*	-5%
COc1cccc(/C=N/NC(=O)c2ccc([N+](=O)[O-])cc2Cl)c1O	-11%	7	2%
CC1CCN(S(=O)(=O)c2ccc(S(=O)(=O)N3CCC4(CC3)OCCO4)cc2)CC1	-10%	34	-4%
CN(C)C1C(=O)C(C(N)=O)=C(O)[C@@]2(O)C(=O)C3=C(O)c4c(O)ccc(Cl)c4[C@@H](O)C3C[C@@H]12 (some centres not stated)	-22%	nt	-6%
CNC(=O)c1[nH]cnc1C(=O)Nc1ccc(C)cc1	-10%	-4	-9%
O=c1c2ccccc2nc(/C=C/c2ccc([N+](=O)[O-])o2)n1CCCO	-16%	-89*	?
O=C1c2oc3ccccc3c(=O)c2C(c2cccs2)N1CCCN1CCOCC1 (configuration not stated)	-21%	32	?
